# High-throughput results: PubChem BioAssay, several laboratories
# SKN-1 inh: suppressors of acrylamide-induced Pgst-4::GFP reporter in worms, primary screen, SKN-1 inhibitor project, whole organism, uHTS, GFP/RFP fluorescence ratio, strain VP596; C. elegans VP596 Pgst-4::GFP/RFP ratio, 24 h; inhibition, % at 21.8 µM; 0.49% of 360,000 active;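 active = interference check ratio from 0.5 to 1.5 plus GFP to RFP signal ratio inhibition reaching or exceeding a fixed threshold, cut at about 30% in these data, passing the limit was not always enough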
# MPTP block: mitochondrial permeability transition pore inhibitors, primary screen, biochemical, isolated mouse mitochondria, absorbance. inhibition, % at 10 µM. Ca2+ swelling absorbance, 30 min. AID 602449, 2012. 1.4% of 360,000 active;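 active = inhibition of 50% or more, scaled per plate between neutral and stimulator controls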;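 also: 0% = DMSO wells given calcium and 100% = 1 mM EGTA wells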
# NRP1-CendR mod: modulators of CendR peptide binding to NRP-1, primary screen, biochemical, fluorescence polarization, uHTS; 0.85% of 360,000 active; AID 602438, 2012; inhibition, % at 25 µM; FAM-RPARPAR peptide binding to NRP-1;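 active = inhibition or corrected inhibition above about 18%, plus a signal ratio from 0.5 to 1.5, limit read from the data, passing the limit was not always enough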
# ATG4B inhibitor: ATG4B protease inhibitors, primary screen, biochemical, fluorescence, uHTS | ATG4B cleavage of LC3-PLA2, NBD-HPC fluorescence, 1 h | inhibition, % at 8.33 µM | 0.51% of 340,000 active; in the data active = inhibition above about 40%
# CFTR F508del cor: F508del CFTR correction, initial screen, CFBE line, single point | CFBE cells, YFP halide quenching; stimulated with forskolin plus potentiator P3; % fluorescence drop versus neutral controls | activity (quench increase), % at 7.58 µM | 0.36% of 350,000 active | AID 720511, 2013;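 active = mean added fluorescence quench of at least 8% versus neutral control, with both replicates also reaching 8%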;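 also: cells transiently co-express mutant CFTR-F508del with the halide-sensitive YFP; corrector assay measuring rescue of mutant channel to the surface after 24 h compound exposure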
# * hit, by the source's call; · = no result shown. Hits are enriched below; roughly 2.7% of the tested compounds scored in any of these assays.
SMILES,SKN-1 inh,MPTP block,NRP1-CendR mod,ATG4B inhibitor,CFTR F508del cor
COc1ccc(C(=O)c2cc([N+](=O)[O-])ccc2N2CCOCC2)cc1,6,1,-10,-10,11*
CCOC(=O)N1CCN(C(=O)c2cnn3c(C(F)F)cc(-c4ccc(C)cc4)nc23)CC1,-1,-4,20*,-4,·
CCOC(=O)C1CCN(C(=O)c2ccc(Cl)c(S(=O)(=O)N3CCOCC3)c2)CC1,2,-2,-10,-13,-1
COCC(=O)N1C[C@@H]2[C@H](c3ccccc31)[C@H](CO)N2Cc1ccc(OC)cc1,·,·,·,·,10*
COc1ccc(CNC(=O)C2CCN(S(=O)(=O)c3ccc4c(c3)CC(C)N4C(=O)C3CC3)CC2)cc1 (stereo not drawn),14,0,5,-12,4
Cc1cc(NC(=O)c2ccc(Cl)cc2Cl)n(-c2ccccc2)n1,7,1,18*,-3,-3
Cc1c(N=N/C(C(=O)Nc2ccccc2)=C(/O)c2ccccc2)c(=O)n(-c2ccccc2)n1C,3,-1,-58,25,-6
CCOc1ccc(NC(=O)COc2ccc(N3CC(C(N)=O)CC3=O)cc2)cc1 (stereo not drawn),16,2,9,5,7
O=C(COC(=O)CCS(=O)(=O)c1ccccc1)Nc1cc(S(=O)(=O)N2CCCCC2)ccc1Cl,9,0,-2,0,0
CC1Cc2ccccc2N1C(=O)CSc1nnc2c(n1)[nH]c1ccc(F)cc12 (stereo not drawn),2,19,22*,-13,·
COc1ccc(NC(=O)C(C)Sc2ccccc2)cc1 (stereo not drawn),26,-2,42*,-7,·
O=C1c2cccc3cccc(c23)C(=O)N1CCN1CCN(CC(O)COc2ccc3ccccc3c2)CC1 (stereo not drawn),8,3,-1,10,·
O=C(CCc1ccc(Oc2cc([N+](=O)[O-])cc([N+](=O)[O-])c2)cc1)N1CCCCCC1,-15,24,26*,22,·
Cc1cc(C(=O)CN2C(=O)C(=O)N(Cc3ccccc3)C2=O)c(C)n1Cc1ccccc1,3,-4,-9,-12,9.4*
COC(=O)[C@H]1CN(C(=O)c2ccccc2)C(=O)N1,4,0,25*,-19,-2
Cc1cc(C(=O)N[C@@H](c2ccccc2)[C@]2(C)C[C@H]2[C@@H](C)C(=O)Nc2ccc3ccccc3c2)no1,5,0,22*,-1,3
CN(C)CCNc1ccc2ncn3c4ccc(O)cc4c(=O)c1c23,-27,-1,140,-10,21*
COc1cc(/C=C(\C#N)C(=O)NCC2CCCO2)ccc1OCC(N)=O (stereo not drawn),6,1,-1,1,1
O=C(Nc1ccc(N2CCOCC2)c(S(=O)(=O)Nc2ccccc2Cl)c1)c1ccccc1,20,-2,1,-16,-2
CCC(=O)c1c[nH]c(C(=O)NCc2cccnc2)c1,2,0,22*,-8,0
CCOc1ccc2nc(NC(=O)c3ccc(S(=O)(=O)N4CCOCC4)cc3)sc2c1,35*,4,-14,7,·
COC(=O)c1ccc(CSc2nc3ccccc3c(=O)n2-c2ccc(OC)c(OC)c2)o1,4,0,-12,19,·
C[C@@H]1CN([C@@H](C)CO)C(=O)Cc2cc(NS(=O)(=O)c3ccccc3)ccc2O[C@@H]1CN(C)C(=O)Nc1ccccc1,·,·,·,·,2
COc1cccc(S(=O)(=O)Nc2ccc3c(c2)[C@@H]2C[C@@H](CC(=O)NCc4cccc(F)c4)O[C@@H](CO)[C@@H]2O3)c1,·,·,·,·,0
CC(=O)Nc1cccc(/C(C)=N/Nc2ccc(S(=O)(=O)Nc3ccccc3C(=O)O)cc2[N+](=O)[O-])c1,12,1,-11,23,0
CC1(OC(=O)CCc2ccccc2)C(=O)C=C2C=C3CCCN3C=C2C1=O (stereo not drawn),-2,1,48*,-14,0
COc1cccc2[nH]c3c(N4CCc5ccccc5C4)ncnc3c12,·,·,·,-6,·
C[C@@H]1CN([C@@H](C)CO)C(=O)c2cccc(NC(=O)Nc3ccccc3)c2O[C@@H]1CN(C)C(=O)Nc1ccccc1,·,·,·,·,2
c1ccc(-c2csc(NC3=NCCCCC3)n2)cc1,2,1,1,-4,11*
